Compound activity deposited in PubChem by National Center for Advancing Translational Sciences (NCATS).
Sm TGR block: inhibitors of Schistosoma mansoni thioredoxin glutathione reductase; purified TGR, DTNB reduction, TNB absorbance 405 nm; Potency, µM (titrated, usually from 114 µM), hits mostly inhibitors; hit rate 3% among 360,000; AID 485364; further: nearly all actives have a fitted effect of over 60% in size
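Kinetic colorimetric format: TGR-catalysed, NADPH-driven DTNB reduction monitored via TNB absorbance. Enzyme dispensed at 20 nM; compound exposure 15 min at room temperature before reaction start.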
HCMV inh: inhibitors of human cytomegalovirus | HFF cells, HCMV-luciferase reporter, 72 h; active compounds read low | activity change, negative = inhibition, % at 57.5 µM | hit rate 4.5% among 410,000 | AID 1259415; in the data active means activity change below about -60%; inconclusive means no clear call, values can overlap the other calls; inactive means above about -39%
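HFF cells seeded 16 h at 37C, treated with compounds, infected with luciferase-reporter HCMV at MOI 1 PFU/cell; luciferase read at 72 h post infection, normalized to buffer-only and Salinomycin controls.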
HCV inhibitor: inhibitors of hepatitis C virus infection; hit rate 3.4% among 340,000; Huh7.5.1 HCVcc-Cre infection, luciferase reporter, 44 h; Potency, µM (series often up to 41.8 µM), usual class: inhibitors
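Luciferase read-out (15 sec integration) after a 15 min room-temperature substrate step quantifies HCVcc-Cre infection. Cells, 1,000 per well, had compound added 4 h post-plating, then virus at ~0.5 moi, and were cultured 44 h.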
Pf growth 48h: inhibits P. falciparum growth in the first generation, 48 h. P. falciparum luciferase growth in erythrocytes, 48 h. hit rate 5.9% among 310,000. AID 504832. Potency, µM (series often up to 28.7 µM), most hits filed as inhibitors
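Luciferase-expressing parasites in RBCs, 2% Hct / 0.1% parasitemia final; RPMI 1640 + 0.5% Albumax; 37 C, 5% CO2, one generation; luminescence read-out, lower signal = inhibition.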
SARS PLpro yeast: SARS-CoV PLP inhibition in yeast | S. cerevisiae expressing SARS-CoV PLpro, growth rescue | hit rate 0.19% among 330,000 | Potency, µM (series often up to 32.9 µM), most hits filed as activators; calls by dose curve; further: nearly all actives have a fitted effect of over 55% in size
Pf growth 96h: inhibits malaria parasite growth, 96 h; P. falciparum luciferase reporter growth, 96 h; Potency, µM (titrated, usually from 28.7 µM), usual class: inhibitors; hit rate 6.9% among 320,000
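P. falciparum expressing integrated firefly luciferase, in erythrocytes at 2% hematocrit, 0.05% parasitemia, incubated with compounds 96 h at 37 C, 5% CO2. Growth inhibition read as loss of luminescence; two-generation exposure targets delayed-death apicoplast inhibitors.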
Hits are given with their value. This is a sample that favours compounds with a hit; in the whole collection about 15% have one here. Unless noted, the call rests on the fitted dose curve; in most records, active means well fitted curve in the direction sought with a large enough effect; inconclusive means small, poorly fitted or top-dose-only effect, or another doubt; inactive means no such curve, though single readings can be large; an effect the other way counts as inactive or inconclusive.

What do the screens show for `COc1ccc(C2c3[nH]c4ccccc4c3CCN2C(=O)c2ccccc2C(C)=O)c(F)c1` (centres undefined)?
Sm TGR block: inactive; HCMV inh: inactive; HCV inhibitor: inactive; Pf growth 48h: inconclusive; SARS PLpro yeast: inactive; Pf growth 96h: inactive

How did CC(=O)Nc1sc(N/N=C/c2ccc(N(C)C)cc2)nc1-c1ccc(C)cc1 do in these assays?
Sm TGR block: inactive; HCMV inh: inactive; HCV inhibitor: inactive; Pf growth 48h: 2.1µM; SARS PLpro yeast: inactive; Pf growth 96h: 4.7µM

Results for COc1ccc(-n2nc3c(N4CCC(C(=O)NCCc5ccccc5C)CC4)nnc(C)c3c2C)cc1 ?
Sm TGR block: inactive; HCV inhibitor: inconclusive; Pf growth 48h: inactive; SARS PLpro yeast: inactive; Pf growth 96h: inactive

How did CCc1ccc(OCC(=O)NNCC(=O)Nc2ccc(OC)cc2)cc1 do in these assays?
Sm TGR block: inactive; HCMV inh: inactive; HCV inhibitor: inactive; Pf growth 48h: inactive; SARS PLpro yeast: inactive; Pf growth 96h: inactive

What do the screens show for `Cc1nn(Cc2c(F)c(F)c(F)c(F)c2F)c(C)c1NC(=O)c1nn(C)cc1[N+](=O)[O-]`?
Sm TGR block: inactive; HCMV inh: inactive; SARS PLpro yeast: inactive; Pf growth 96h: inactive

What do the screens show for `CCN(CC)CCNC(=O)c1ccc(NC(=O)Cc2ccccc2F)cc1`?
Sm TGR block: inactive; HCMV inh: inactive; HCV inhibitor: inactive; Pf growth 48h: inconclusive; SARS PLpro yeast: inactive; Pf growth 96h: inactive

How did Cc1ccccc1N1CC(O)(c2cccs2)[N+]2=C1CCCC2 (centres undefined) do in these assays?
Sm TGR block: inactive; HCMV inh: -60; HCV inhibitor: inconclusive; Pf growth 48h: inconclusive; SARS PLpro yeast: inactive; Pf growth 96h: inactive

How did CCCN(CCC)C(=O)CC(c1ccc(F)cc1)c1ccco1 (centres undefined) do in these assays?
Sm TGR block: 11µM; HCMV inh: inactive; HCV inhibitor: inactive; SARS PLpro yeast: inactive; Pf growth 96h: inactive

Results for CCCCCCSc1ccc([C@@H]2[C@@H]3C(=O)N(C)C(=O)[C@@H]3[C@]3(C(=O)OC)CCCCN23)cc1OC ?
Sm TGR block: inactive; HCMV inh: inactive; HCV inhibitor: inactive; Pf growth 48h: 3.29µM; SARS PLpro yeast: inactive; Pf growth 96h: 5.86µM

Results for COc1ccc(Nc2ncnc3c2c(C)c(C)n3CCCN(C)C)cc1 ?
Sm TGR block: inactive; HCMV inh: inactive; HCV inhibitor: inactive; Pf growth 48h: inactive; SARS PLpro yeast: inactive; Pf growth 96h: inactive

How did N=c1c(C(=O)NCC2CCCO2)cc2c(=O)n3ccccc3nc2n1Cc1ccccc1Cl (centres undefined) do in these assays?
Sm TGR block: inactive; HCMV inh: -101; HCV inhibitor: inconclusive; Pf growth 48h: inconclusive; SARS PLpro yeast: inactive; Pf growth 96h: inconclusive

Results for NC(=O)C1(N2CCCCC2)CCN(C2CC(=O)N(Cc3cccs3)C2=O)CC1 (centres undefined) ?
Sm TGR block: 50µM; HCMV inh: inactive; HCV inhibitor: inactive; Pf growth 48h: inactive; SARS PLpro yeast: inactive

Results for COc1ccc(NC(=O)CN2C(=O)NC(C)(C3CC3)C2=O)cc1S(=O)(=O)N1CCCCC1 (centres undefined) ?
Sm TGR block: inactive; HCMV inh: inactive; HCV inhibitor: inconclusive; Pf growth 48h: inconclusive; SARS PLpro yeast: inactive; Pf growth 96h: inconclusive

Results for Cc1ccc(OCC(=O)Nc2ccc(N3CCCC3)cc2)cc1C ?
Sm TGR block: inconclusive; HCMV inh: inactive; HCV inhibitor: inconclusive; Pf growth 48h: 11.7µM; SARS PLpro yeast: inactive; Pf growth 96h: inactive

What do the screens show for `COc1ccc(C(=O)Nc2ccc(C)c(S(=O)(=O)N3CCCCCC3)c2)cc1`?
Sm TGR block: inactive; HCMV inh: -65; HCV inhibitor: 32µM; Pf growth 48h: inconclusive; SARS PLpro yeast: inactive; Pf growth 96h: inactive

How did CCn1c(=NC(=O)C2COc3ccccc3O2)sc2c(OC)ccc(OC)c21 (centres undefined) do in these assays?
Sm TGR block: inactive; HCMV inh: inactive; HCV inhibitor: 11µM; Pf growth 48h: inactive; SARS PLpro yeast: inactive; Pf growth 96h: inactive

Results for O=C(NNc1nc(-c2ccc(Cl)cc2)cs1)c1ccco1 ?
Sm TGR block: inactive; HCMV inh: inactive; HCV inhibitor: inactive; Pf growth 48h: 11.7µM; SARS PLpro yeast: inactive; Pf growth 96h: inconclusive

Results for Cc1cccc(NC(=O)C2CCN(c3nnc(-n4c(C)ccc4C)s3)CC2)c1C ?
Sm TGR block: inconclusive; HCMV inh: inactive

What do the screens show for `CCOc1cc(C2C(C(=O)OC)=C(C)NC3=C2C(=O)c2ccccc23)c(Br)cc1O` (centres undefined)?
Sm TGR block: inactive; HCMV inh: inactive

How did Cc1ccc2sc(C)[n+](CCO)c2c1 do in these assays?
Sm TGR block: 25µM; HCMV inh: inactive; HCV inhibitor: inactive; Pf growth 48h: inactive; SARS PLpro yeast: inactive; Pf growth 96h: inactive

Results for COc1ccc(NC(=O)CCc2nnc3n(Cc4ccccc4Cl)c(=O)c4ccccc4n23)cc1 ?
Sm TGR block: inactive; HCMV inh: inactive

What do the screens show for `CC(C)n1nc(C(=O)Nc2nc3ccccc3[nH]2)c2ccccc2c1=O`?
Sm TGR block: inactive; HCMV inh: inactive; HCV inhibitor: inconclusive; Pf growth 48h: inactive; SARS PLpro yeast: inactive; Pf growth 96h: inconclusive

How did COc1ccc(C2=Nc3ccccc3N(C(=O)c3ccncc3)C2C(=O)NC(C)C)cc1 (centres undefined) do in these assays?
HCMV inh: inactive

Results for Cc1ccnc(NC(=O)C2COc3ccccc3O2)c1 (centres undefined) ?
Sm TGR block: inactive; HCMV inh: -75; HCV inhibitor: inactive; Pf growth 48h: inactive; SARS PLpro yeast: inconclusive; Pf growth 96h: inactive

How did Cn1c(N)c(C(=O)COC(=O)/C=C/c2ccc(Cl)cc2)c(=O)n(C)c1=O do in these assays?
Sm TGR block: inactive; HCMV inh: inactive; HCV inhibitor: inactive; Pf growth 48h: inconclusive; SARS PLpro yeast: inactive; Pf growth 96h: inactive

What do the screens show for `COc1cc2ccc3c(CCN(C)C)cc(OC)c(OC)c3c2cc1OC`?
Sm TGR block: inactive; HCMV inh: inactive; HCV inhibitor: inconclusive; Pf growth 48h: inactive; SARS PLpro yeast: inactive; Pf growth 96h: inactive

Results for CCOC(=O)/C(=C/Nc1ccc(F)c(F)c1)[N+](=O)[O-] ?
Sm TGR block: inactive; HCV inhibitor: inactive; Pf growth 48h: inactive; SARS PLpro yeast: inactive; Pf growth 96h: inactive

Results for Cc1ccnc(NS(=O)(=O)c2ccc(NC(=O)CC(C)c3ccccc3)cc2)n1 (centres undefined) ?
Sm TGR block: inactive; HCMV inh: inconclusive; HCV inhibitor: inactive; Pf growth 48h: inactive; SARS PLpro yeast: inactive; Pf growth 96h: inactive

What do the screens show for `Cc1cc2n(n1)SC(Nc1cccc3ccccc13)N2` (centres undefined)?
Sm TGR block: inconclusive; HCMV inh: inactive; HCV inhibitor: inactive; Pf growth 48h: inactive; SARS PLpro yeast: inactive; Pf growth 96h: inactive
